Bioassay records (PubChem)
Cycloheximide cs: counter-screen hit for Shiga toxin inhibitors, cycloheximide; max response, %; AID 2314; cell reporter, cycloheximide protein synthesis inhibition counterscreen; 300,000 tested, 12% active; in the data active means max response mostly above about 13%, no sharp cut-off; inactive means mostly below about 14%; further: read at 38.3 µM for the half of the compounds with a filed dose; 0% is about no effect
FBPA Giardia inh: blocks Giardia fructose-bisphosphate aldolase activity | purified Giardia FBPA | Potency, µM (highest dose often 59.6 µM), for the others: top-dose activity, negative = inhibition, hits mostly inhibitors | 290,000 tested, 0.71% active | A8B2U2; further: potency means the concentration at half of the fitted maximal effect; on the % scale 0 is the no-effect control and ±100 the full control effect; nearly all actives have a fitted effect of over 55% in size
Target sequence (A8B2U2 whole entry, looked up): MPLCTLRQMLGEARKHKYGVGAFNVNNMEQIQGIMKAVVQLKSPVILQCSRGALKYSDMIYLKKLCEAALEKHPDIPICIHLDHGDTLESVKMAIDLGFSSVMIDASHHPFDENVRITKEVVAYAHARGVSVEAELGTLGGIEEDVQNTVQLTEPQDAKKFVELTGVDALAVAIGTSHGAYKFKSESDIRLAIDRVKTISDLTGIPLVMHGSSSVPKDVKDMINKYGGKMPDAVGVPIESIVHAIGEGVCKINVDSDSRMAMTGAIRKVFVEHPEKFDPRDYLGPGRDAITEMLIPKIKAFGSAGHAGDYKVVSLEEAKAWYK
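40 nM FBPA preincubated 10 min at RT with compound (up to 57.5 uM final), then substrate plus GAPDH/TPI/NAD/arsenate coupling and diaphorase/resazurin added. Fluorescence read after 20 min at RT, 525/598 nm.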
Shiga inhibitor: Shiga toxin inhibition. Vero cells, Shiga toxin protein synthesis inhibition reporter. inhibition, % at 38.7 µM. 290,000 tested, 9.2% active. AID 2315; in the data active means inhibition mostly above about 28%, no sharp cut-off; inactive means mostly below about 43%; further: 0% is about no effect
LmPK inh: blocks Leishmania mexicana pyruvate kinase activity; purified LmPK, Kinase-Glo ATP luminescence, 1 h; AID 1721; 290,000 tested, 0.37% active; Potency, µM (series often up to 57.5 µM), inactives show at the top dose activity change, negative = inhibition, hits mostly inhibitors; further: potency means the concentration at half of the fitted maximal effect; on the % scale 0 is the no-effect control and ±100 the full control effect
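In 50 mM imidazole pH 7.2 with 7 mM MgCl2, LmPK (0.1 nM) turned over PEP (0.5 mM) and ADP (0.1 mM) for 1 h at room temperature. Luciferase read-out of ATP.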
Sm TGR inh: blocks Schistosoma mansoni thioredoxin glutathione reductase; Potency, µM (top dose mostly 114 µM), for inactives: at the highest dose activity change, negative = inhibition, actives largely listed as inhibitors; AID 485364; Q962Y6; 360,000 tested, 3% active; purified TGR, DTNB reduction, TNB absorbance 405 nm; further: potency means the concentration at half of the fitted maximal effect; on the % scale 0 is the no-effect control and ±100 the full control effect; nearly all actives have a fitted effect of over 60% in size
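TGR 20 nM + NADPH 100 uM (dispensed conc.), cpd preinc 15 min RT; start with NADPH (500 uM addition) then DTNB (15 mM addition). Kinetic TNB absorbance, 405 nm filter. Four-parameter Hill fit across titration.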
TbPYK inhibitor: inhibitors of Trypanosoma brucei pyruvate kinase. Q57TT1. TbPYK enzyme, Kinase-Glo Plus ATP luminescence, 45 min. Potency, µM (top dose mostly 76.8 µM), without a hit: top-dose activity, negative = inhibition, usual class: inhibitors. 410,000 tested, 0.12% active; further: potency means the concentration at half of the fitted maximal effect; on the % scale 0 is the no-effect control and ±100 the full control effect; nearly all actives have a fitted effect of over 50% in size
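Luminescent Kinase-Glo Plus end-point after 45 min room-temperature reaction of T. brucei pyruvate kinase started with 130 uM ADP (final). Buffer TEA 50 mM pH 7.2 with KCl, MgCl2, BSA, Tween-20; titration-based qHTS with fitted concentration-effect curves.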
The depositor's hits bear a star; ? = inconclusive; nt = no result given; [ ] = another dose, or the depositor's remark. The sample as a whole holds a higher share of hits than the screen did. Unless noted, the call rests on the fitted dose curve; in most records, active means well fitted curve in the direction sought with a large enough effect; inconclusive means small, poorly fitted or top-dose-only effect, or another doubt; inactive means no such curve, though single readings can be large; an effect the other way counts as inactive or inconclusive.

SMILES	Cycloheximide cs	FBPA Giardia inh	Shiga inhibitor	LmPK inh	Sm TGR inh	TbPYK inhibitor
Cc1ccc(NC(=O)CSc2nnc3ccccn23)cc1	15	2%	72*	0%	60%	2%
Cc1ccc(C)c(-n2c(-c3csc(C)c3)n[nH]c2=S)c1	-2	0%	-22	7.9µM*	-4%	?
CO/N=C(/C)CCC(=O)OC[C@@H]1O[C@H](c2ccccc2)C=C[C@@H]1Oc1ccc(OC)cc1	nt	-1%[12.9 µM]	nt	nt	nt	nt
CCOc1ccc(C(=O)CN2CCN(S(=O)(=O)c3ccc(F)cc3)CC2)cc1	-1	-14%	-9	3%	25µM*	3%
O=C(OCc1cn([C@@H]2C[C@H](c3ccc(Cl)cc3)N(C(=O)c3cccs3)C[C@H]2O)nn1)c1ccccc1	nt	nt	nt	nt	nt	-3%
CC(C)CNC(=O)C1CCN(c2ccc(S(=O)(=O)N3CCOCC3)cc2[N+](=O)[O-])CC1	-6	-1%	-3	-1%	10%	-3%
COc1ccc(Cl)cc1C(=O)NCc1nnnn1-c1ccccc1	nt	nt	nt	nt	-2%	2%
COc1ccccc1N1CCN(C(=O)c2ccc(CS(=O)(=O)c3ccccc3OC)o2)CC1	15*	8%	10	1%	28µM*	7%
Cc1ccc(S(=O)(=O)N(Cc2ccccc2)c2ccccc2C(=O)Nc2ccccc2C(=O)NCc2ccco2)cc1	31*	-1%	55*	-1%	-4%	-3%
Cc1nc2ccc(C(=O)Nc3cccc([N+](=O)[O-])c3)cc2s1	30*	-4%	101*	0%	nt	-2%
Cc1ccsc1/C=N/NC(=O)c1cccnc1	9.9*	-8%	25	-9%	8%	0%
CC(C)(C)OC(=O)N1CCC[C@H]1C(=O)OCC(=O)Nc1cc(S(C)(=O)=O)ccc1Cl	nt	nt	nt	nt	-15%	5%
Oc1ccc(C2Nc3cccc4cccc(c34)N2)c(O)c1	-1	-14%	21	-2%	50µM*	-5%
O=C(/C=C/c1c(Cl)cccc1Cl)NCCCn1ccnc1	nt	nt	nt	nt	nt	0%
COc1ccc2nc(NC(=O)CN3CCN(C)CC3)sc2c1	46*	4%	152*	2%	0%	4%
CC1CCN(C(=S)c2ccc(N(C)C)cc2)CC1	15	-8%	62*	4%	0%	-12%
CCOc1ccc(C(=O)Nc2nc3ccccc3[nH]2)cc1OCC	51*	-28%	105*	2%	-19%	-5%
CCCNC(=O)Cn1ncc2c3ccccc3n(CCC)c2c1=O	nt	nt	nt	nt	-1%	1%
COc1cc(-c2noc(-c3ccc(NCCc4ccccc4)c([N+](=O)[O-])c3)n2)cc(OC)c1OC	nt	nt	nt	nt	-6%	2%
O=C(Nn1c(O)c(C=C2N=c3ccccc3=N2)sc1=S)c1ccccc1Cl	10	-14%	4	-7%	-13%	2%
COCCNC(=O)c1ccc(Cl)c(S(=O)(=O)Nc2cccc(C)c2C)c1	-3	nt	12	-4%	6%	-2%
COc1ccc(NCC(=O)N/N=C/C=C/c2ccccc2[N+](=O)[O-])cc1	-3	-15%	6	4%	6%	-10%
O=C(c1ccc2nc(N3CCCCC3)sc2c1)N1CCN(c2ccccn2)CC1	23*	-1%	11	-4%	2%	-5%
O=C(Nc1ccc(Cl)cc1C(=O)Nc1ccncc1)c1ccco1	-3	-3%	-18	5%	40µM*	-1%
O=C(CCN1C(=O)/C(=C\c2ccccc2Cl)SC1=S)Nc1cccnc1	-4	2%	0	11%	-18%	-8%
SMILES	Cycloheximide cs	FBPA Giardia inh	Shiga inhibitor	LmPK inh	Sm TGR inh	TbPYK inhibitor
Fc1ccc(-c2csc(=Nc3cccc(C(F)(F)F)c3)n2Cc2ccc3c(c2)OCO3)cc1	nt	nt	nt	nt	8%	-7%
COc1ccc(C(CC(=O)Nc2ccccn2)N2Cc3ccccc3C2=O)cc1 (configuration not stated)	30*	0%	88*	0%	3%	1%
O=C(Cc1ccccc1)NN=Cc1ccccc1	nt	nt	nt	nt	nt	0%
O=C(NNC(=O)c1ccco1)c1ccco1	nt	nt	nt	nt	nt	-6%
Cc1ccc(Nc2nc(N)nc(CSc3nccn3C)n2)c(C)c1	18*	-4%	42*	1%	-14%	-5%
O=C(N/N=C/c1cccnc1)c1cccc(Br)c1	17*	-2%	34	-9%	-2%	0%
O=C(CSc1nnc(NC(=O)c2ccccc2)s1)NCC1CCCO1 (configuration not stated)	30*	3%	36*	-5%	90%	-4%
CC(=O)Nc1ccc(NC(=O)CSc2nc(=O)n(Cc3cccnc3)c3c2CCC3)cc1	nt	nt	nt	nt	nt	10%
O=C(COC(=O)Cc1ccccc1)Nc1ccc(Cl)cn1	-1	-1%	7	-3%	-2%	5%
COc1ccc(CC(=O)Nc2ccc3nc(C)sc3c2)cc1OC	2	4%	-1	6%	3%	-2%
CCCn1c(=NC(=O)c2cc3ccccc3o2)c(C(=O)OCC)cc2c(=O)n3ccccc3nc21	nt	nt	nt	nt	0%	-1%
NCCCn1c(C(=O)c2cc(Cl)c(N)c(Cl)c2)c2ccc(C(F)(F)F)cc2[n+]1[O-]	nt	nt	nt	nt	45µM*	-10%
COc1cc(SC)ccc1C(=O)NC1CCCc2ccccc21 (configuration not stated)	8	7%	-2	-6%	-5%	-1%
COc1cc(/C=C2/C(=O)NC(=O)N(c3ccc(C)cc3)C2=O)cc(OC)c1OC	27*	-11%	67*	7%	?	?
Cc1ccc(-n2cc(CN3CCN(Cc4nccn4C)CC3)c(-c3ccc(F)cc3)n2)cc1	15*	4%	57	3%	0%	-9%
O=[N+]([O-])c1ccc(COc2cccc(CNc3ccc(F)cc3)c2)cc1	35*	-6%	37*	-1%	-4%	-4%
O=[N+]([O-])c1cccc(N=Cc2sc3ccccc3c2O)c1	38*	-2%	86*	-6%	-18%	nt
COc1ccc(CCNc2oc(-c3ccc(C)cc3)nc2C#N)cc1OC	12	-4%	9	-1%	-10%	-3%
O=C1CCCCC/C1=N/Nc1ccc(OCc2ccccc2)cc1	12*	-4%	28	0%	-24%	-7%
Cc1ccc(Oc2ccc(OCC(=O)NC3CCS(=O)(=O)C3)cc2)cc1 (configuration not stated)	4	0%	-10	6%	-5%	2%
Cc1cc(C(=O)CSc2nc3ccccc3[nH]2)c(C)n1C	46*	?	54*	0%	-29%	-22%
COc1ccc(CCNC(=O)C2CCC(CNS(=O)(=O)c3ccc(C)cc3)CC2)cc1OC (configuration not stated)	nt	nt	nt	nt	4%	0%[15.4 µM]
CCOC(=O)c1ccc(N2C(=O)c3n[nH]c(C)c3C2c2ccc(OCC)cc2)cc1 (configuration not stated)	nt	nt	nt	nt	0%	0%
CC12CCC=CC1C(c1cccc([N+](=O)[O-])c1)N(Cc1ccccc1)C2=O (configuration not stated)	7	8%	16	nt	nt	nt
C/C(CC(=O)Nc1ccc(C)c(Cl)c1)=N\NC(=O)c1ccco1	45*	-11%	94*	0%	nt	4%
O=c1c2ccccc2nc(-c2ccc(Cl)cc2)n1CCCOc1ccccc1F	nt	nt	nt	nt	-4%	-16%
COc1ccc(CCCc2nnc(SCC(=O)Nc3cc(F)ccc3C)o2)cc1	nt	nt	nt	nt	-1%	-1%
